Reference: the supplement of paper PMC3334620
In all, about 33,000 sequences were measured (“E-score (-0.5 to 0.5)”: median about -0.032, highest 2% from about 0.36 on). The list comes from a sample in which the highest values are over-represented; it also holds similar and randomly drawn sequences.

target: T1, Sko1 (UniProt Q02100); experiment: PBM E-score (8-mer binding enrichment) (E-score (-0.5 to 0.5)); higher = stronger / more preferred TF binding; details: protein concentration: 200 nM; construct: GST-full length
T1 sequence: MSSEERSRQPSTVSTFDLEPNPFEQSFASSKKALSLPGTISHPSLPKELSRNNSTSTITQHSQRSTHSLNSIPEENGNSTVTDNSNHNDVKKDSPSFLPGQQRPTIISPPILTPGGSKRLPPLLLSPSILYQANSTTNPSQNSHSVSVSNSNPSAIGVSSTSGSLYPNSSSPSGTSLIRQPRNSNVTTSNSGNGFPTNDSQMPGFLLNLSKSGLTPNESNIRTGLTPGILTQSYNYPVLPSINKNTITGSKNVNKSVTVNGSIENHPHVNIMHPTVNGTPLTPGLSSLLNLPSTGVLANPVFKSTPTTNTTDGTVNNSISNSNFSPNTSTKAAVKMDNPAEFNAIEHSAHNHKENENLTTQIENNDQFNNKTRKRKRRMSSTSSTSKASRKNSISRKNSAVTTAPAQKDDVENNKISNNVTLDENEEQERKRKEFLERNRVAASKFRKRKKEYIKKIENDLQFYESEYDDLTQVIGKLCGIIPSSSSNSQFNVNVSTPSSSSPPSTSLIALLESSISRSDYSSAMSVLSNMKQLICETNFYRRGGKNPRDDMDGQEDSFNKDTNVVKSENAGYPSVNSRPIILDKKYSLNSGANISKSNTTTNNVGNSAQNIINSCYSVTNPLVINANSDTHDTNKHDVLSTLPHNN
Procedure: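 Universal 'all 10-mer' protein binding microarrays (Agilent AMADID 015681) probed with GST-tagged S. cerevisiae TFs (full-length or DBD) made by in vitro transcription/translation (PURExpress), about 100-200 nM. Bound TF was detected with fluorescent anti-GST. Each ungapped 8-mer (which stands for itself and its reverse complement) is scored by the PBM enrichment score (E-score), a modified Wilcoxon-Mann-Whitney statistic from -0.5 to +0.5, computed with the Universal PBM Analysis Suite. Scale: above 0.35 generally sequence-specific binding.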

Sequence	PBM E-score
CAAGATTA	0.11
AGCACGTG	0.397
AGGTAACT	0.0427
CAAAGAAG	-0.00535
CCGCAACC	-0.2
ATTGCTTC	-0.109
TGACGACA	0.467
GGCGCGAA	-0.151
CAAGGCAA	-0.136
CTGATCGC	-0.0786
CGGTTAAC	0.0142
GTACGGCA	0.0279
CGTAGACA	0.264
AAAACGTC	0.409
AACGCGTA	0.287
GATCGTCA	0.321
TCTACTAA	0.0947
CCAAAGAC	-0.098
CTGGTACA	-0.00751
ACAAGTTG	-0.041
ATTACGAA	0.453
ACTTTCAA	0.0541
AAACGTTA	0.3
ACTTAGTG	0.00172

Sequence	PBM E-score
ATACATCC	0.0616
ATGAAGGA	0.0878
GAGCTCCA	-0.129
CTCTGATA	0.0155
AGACTATA	0.00094
CATTCGTA	0.317
GCACGTGC	0.296
AGTAGTCC	0.0244
AGTTGAAT	0.135
CTCGTATC	0.0593
TCCTAACA	0.0335
CTTGAATC	-0.0656
AGGTACTG	-0.125
ATGTCAGG	0.0993
CCAGTCTA	-0.255
CCTGTGCC	-0.224
ACGTAGTA	0.446
CCTACTAA	-0.18
CTGTCATA	0.141
AACGTTTA	0.31
ATCACGGA	0.126
ACGTTTAT	0.388
CACTGACA	0.0149
AGTCGTAA	0.231

Sequence	PBM E-score
AGTAAGGC	-0.0198
GACGTATC	0.422
GTCACGCA	0.25
ACATTGAA	0.166
TATCGTGA	0.168
GGTCACAC	-0.0911
GCGTACTA	0.232
TAGTCCAA	-0.132
ATTAGGTC	0.207
GTCTCCTA	0.0919
ACGTTTTC	0.396
CGTCACAC	0.437
ATCTTGGC	-0.119
CTTTGGGA	-0.187
CTTACGGC	-0.277
ATGACGGA	0.419
CATTGACA	-0.0852
GCAACCCC	-0.249
AGTAATAC	0.0785
ATAACGTA	0.461
TAATGACA	0.364
ACCTCCGG	-0.282
CACGTATA	0.431
CTCTTACA	-0.0812

Sequence	PBM E-score
ATTCACTG	0.0188
GTTACTCA	0.0403
AACGTACT	0.37
CCTGGCGC	-0.133
CTTCGTCA	0.412
CCTCATTA	0.131
TGACATCA	0.466
CCCATCGC	-0.232
TCTGGCAA	-0.261
ACTGCACA	-0.0526
GGTCGTTA	-0.0165
ATGACATC	0.44
ATAATTAA	0.285
CTGAATAC	0.15
AAGATGCT	-0.0361
GATCCACA	-0.0832
CCATCATC	0.0168
GACCTCGC	-0.122
ACGCCACA	0.234
GGGTTGTA	-0.19
CTCGTAAA	0.139
CAGGTATG	-0.00478
